Bioassay records: PubChem BioAssay, Broad Institute
F508del corr: CFTR F508del correction in bronchial cells. CFBE cells, YFP halide quenching; stimulated with forskolin plus potentiator P3; % fluorescence drop versus neutral controls. activity (quench increase), % at 7.58 µM. 0.36% of 350,000 active. AID 720511;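 active = mean added fluorescence quench of at least 8% versus neutral control, with both replicates also reaching 8%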;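 also: cells transiently co-express mutant CFTR-F508del with the halide-sensitive YFP; corrector assay measuring rescue of mutant channel to the surface after 24 h compound exposure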
ARNT-TACC3 inh: disruptors of human ARNT/TACC3 interaction; Q9Y6A5; AlphaScreen His-ARNT PAS-B/GST-TACC3 binding, luminescence; TACC3 fragment carries E629A point mutation; inhibition, % at 9.99 µM; 0.66% of 390,000 active;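 active = mean inhibition of replicates at least 50% and at least half of replicates each reaching 50%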
Ecoli rRNA inh: inhibitors of bacterial rRNA selective over humanized ribosomes. GFP signal change (wild-type ribosome), % (no concentration beside the values). E. coli WT GFP vs humanized-ribosome RFP mutants, fluorescence, 24 h; active compounds read low; DMSO median 0, no signal -100. AID 720706. 1.6% of 350,000 active;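 active = significant combined selectivity score with lowered wild-type GFP, culture density cut under 30%, mutant RFP and density less affected; inactive = any of these conditions unmet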
ERAP1 inh: ERAP1 (human) enzyme inhibition; Q9NZ08; recombinant ERAP1, Leu-AMC fluorescence, 60 min; inhibition, % at 10.7 µM; 0.15% of 340,000 active; AID 652197;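 active = mean replicate inhibition of at least 30%, or all replicates individually reaching that 30% level; inactive = mean below 30% and not every replicate reaching it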
PvdQ inh: blocks Pseudomonas aeruginosa PvdQ acylase activity. purified PvdQ acylase, fluorescence plate reader. inhibition, % at 10 µM. 0.063% of 340,000 active; in the data active = inhibition above about 30%, passing the limit was not always enough
A number is an active result; ! = a repeat was not active. Compounds with a hit are over-represented: about 2.1% of the library has one in this group of screens.

O=C(O)c1ccc(N/N=C/c2cn(Cc3ccccc3F)c3ccccc23)cc1 was read as F508del corr inactive, ARNT-TACC3 inh inactive, Ecoli rRNA inh -35, ERAP1 inh inactive and PvdQ inh inactive.
For COC(=O)[C@]12C[C@H](CC(=O)NCc3ccc(C)o3)C(=O)N(CCC3=CCCCC3)C1=C[C@H](COCc1ccccc1)O[C@@H]2C the results were F508del corr inactive, Ecoli rRNA inh inactive and ERAP1 inh inactive.
Screening Cc1cc2c(c(=O)o1)C(CCC1CCCCC1)C(C#N)=C(N)O2 (stereo not given) returned F508del corr inactive, Ecoli rRNA inh -21 and ERAP1 inh inactive.
COc1ccc(S(=O)(=O)Nc2ccc3c(c2)C(=O)N([C@@H](C)CO)C[C@H](C)[C@H](CN(C)Cc2ccc(Cl)c(Cl)c2)OCCCC[C@@H](C)O3)cc1 was read as F508del corr 8.0, ARNT-TACC3 inh inactive and Ecoli rRNA inh inactive.
`CNC(=O)C[C@@H]1CC[C@H]2[C@@H](COc3ccc(NC(=O)c4cscn4)cc3C(=O)N2C)O1` gave F508del corr inactive, ARNT-TACC3 inh inactive and Ecoli rRNA inh inactive.
`COc1cccc(/C=N/NC(=O)CNC(=O)c2ccco2)c1O` gave F508del corr inactive, ARNT-TACC3 inh 36, Ecoli rRNA inh inactive and PvdQ inh inactive.
O=C(Nc1ccccc1F)N[C@H]1C=C[C@@H](CC(=O)N2CCCCC2)O[C@H]1CO was read as F508del corr inactive, ARNT-TACC3 inh inactive, Ecoli rRNA inh inactive and ERAP1 inh inactive.
For O=C(NCC1CCCO1)c1onc(CSc2ccccc2F)c1C(=O)O (stereo not given) the results were F508del corr inactive, ARNT-TACC3 inh inactive, Ecoli rRNA inh inactive, ERAP1 inh inactive and PvdQ inh inactive.
For Cc1nn(-c2ccccc2)c(C)c1-c1cc(C(=O)N/N=C/c2ccc(O)cc2)[nH]n1 the results were F508del corr inactive, Ecoli rRNA inh -24.4, ERAP1 inh inactive and PvdQ inh inactive.
For CCc1ccc(Nc2cnn(C34CC5CC(CC(CC(=O)O)(C5)C3)C4)c(=O)c2Cl)cc1 the results were F508del corr inactive, ARNT-TACC3 inh inactive, Ecoli rRNA inh -27.2, ERAP1 inh inactive and PvdQ inh inactive.
Cc1ccc(C)c(CSCc2nc3ccccc3[nH]2)c1 was read as F508del corr inactive, ARNT-TACC3 inh inactive, Ecoli rRNA inh inactive, ERAP1 inh inactive and PvdQ inh inactive.
For Cc1ccc2[nH]cc(C(=O)NCc3cccs3)c(=O)c2c1 the results were F508del corr inactive, ARNT-TACC3 inh inactive, Ecoli rRNA inh -24, ERAP1 inh inactive and PvdQ inh inactive.
`CN(Cc1ccccc1)c1ncnc2ccc(Br)cc12` gave ARNT-TACC3 inh inactive and PvdQ inh 97.
O/N=C\c1ccc(-c2ccccc2)o1 was read as F508del corr inactive, ARNT-TACC3 inh inactive, Ecoli rRNA inh inactive, ERAP1 inh inactive and PvdQ inh inactive.
CCOC(=O)c1nc(C)sc1-c1ccnn1S(=O)(=O)c1ccc(C)cc1 was read as F508del corr inactive, ARNT-TACC3 inh inactive, Ecoli rRNA inh -22, ERAP1 inh inactive and PvdQ inh inactive.
Screening CCCCn1c(=O)[nH]c(=O)c2c1nc(-c1ccc(-c3ccccc3)cc1)n2C returned F508del corr inactive, ARNT-TACC3 inh inactive, Ecoli rRNA inh inactive, ERAP1 inh inactive and PvdQ inh inactive.
`O=C(Nc1ccccc1F)N1CC(=O)N2[C@@H](CO)[C@@H](c3ccc(C#CC4CCCC4)cc3)[C@@H]2C1` gave F508del corr inactive and Ecoli rRNA inh inactive.
`O=C(CCl)N1c2ccccc2CCc2ccccc21` gave F508del corr inactive, ARNT-TACC3 inh inactive, Ecoli rRNA inh inactive, ERAP1 inh inactive and PvdQ inh inactive.
C[C@@H]1CN([C@@H](C)CO)C(=O)Cc2cc(NC(=O)C3CCCCC3)ccc2O[C@H]1CN(C)Cc1ccccc1 was read as F508del corr inactive, ARNT-TACC3 inh inactive, Ecoli rRNA inh inactive and ERAP1 inh inactive.
`CC(C)C(=O)Nc1cc(S(=O)(=O)Nc2cccc(Cl)c2)ccc1Cl` gave F508del corr inactive, ARNT-TACC3 inh inactive, Ecoli rRNA inh -22.4, ERAP1 inh inactive and PvdQ inh inactive.
For c1ccc2c(c1)C1=NCCN1c1ccccc1-2 the results were F508del corr 11, Ecoli rRNA inh inactive and ERAP1 inh inactive.
`CCCC#Cc1cnc2c(c1)C(=O)N([C@H](C)CO)C[C@H](C)[C@@H](CN(C)C(=O)c1ccc3c(c1)OCO3)O2` gave F508del corr inactive, ARNT-TACC3 inh inactive, Ecoli rRNA inh inactive and ERAP1 inh inactive.
`O=C(O)c1ccc(C=NNC(=O)c2cccc3ccccc23)cc1` gave F508del corr inactive, ARNT-TACC3 inh inactive, Ecoli rRNA inh inactive, ERAP1 inh inactive and PvdQ inh inactive.
O=C(CN1C(=O)NC2(CCCC2)C1=O)Oc1ccc2ccc(=O)oc2c1 was read as F508del corr inactive, ARNT-TACC3 inh inactive, Ecoli rRNA inh inactive, ERAP1 inh 57 and PvdQ inh inactive.
For N#Cc1cccc(-c2ccc3c(c2)[C@@H]2[C@@H](CCN2Cc2ccncc2)[C@@H](CO)N3)c1 the results were F508del corr inactive, ARNT-TACC3 inh 25, Ecoli rRNA inh inactive and ERAP1 inh inactive.
`COCC(=O)N(C)C[C@H]1Oc2ncc(-c3ccc(C)cc3)cc2C(=O)N([C@H](C)CO)C[C@@H]1C` gave F508del corr inactive, ARNT-TACC3 inh inactive, Ecoli rRNA inh inactive and ERAP1 inh inactive.
For O=C(N/N=C/c1cc([N+](=O)[O-])ccc1Cl)c1ccc2nc[nH]c2c1 the results were ARNT-TACC3 inh inactive and PvdQ inh inactive.
`Cc1ccc(S(=O)(=O)N(C)C[C@@H]2Oc3ccc(NC(=O)Nc4ccccc4)cc3CC(=O)N([C@@H](C)CO)C[C@H]2C)cc1` gave F508del corr inactive, ARNT-TACC3 inh inactive, Ecoli rRNA inh inactive and ERAP1 inh inactive.
Screening Cc1ccc(OCCNC(=O)c2cccc(S(=O)(=O)NCc3ccccc3)c2)cc1 returned F508del corr 10.3, ARNT-TACC3 inh inactive, Ecoli rRNA inh inactive, ERAP1 inh inactive and PvdQ inh inactive.
Screening Cc1ccnc(NC(c2ccccc2)c2ccc3cccnc3c2O)c1 (stereo not given) returned F508del corr inactive, ARNT-TACC3 inh inactive, Ecoli rRNA inh inactive, ERAP1 inh inactive and PvdQ inh inactive.
`OCCCNc1nc(-c2ccc(Cl)cc2)nnc1-c1ccccc1` gave ARNT-TACC3 inh inactive and PvdQ inh inactive.
`COc1cccc(CN(C)C[C@H]2OCc3ccccc3-c3ccccc3C(=O)N([C@@H](C)CO)C[C@H]2C)c1` gave F508del corr inactive, ARNT-TACC3 inh inactive, Ecoli rRNA inh inactive and ERAP1 inh inactive.
O=C(N/N=C/c1ccncc1)C1CC1(c1ccccc1)c1ccccc1 (stereo not given) was read as F508del corr inactive, ARNT-TACC3 inh inactive, Ecoli rRNA inh -21.9, ERAP1 inh inactive and PvdQ inh inactive.
